Source: PubChem BioAssay (NCI)
About 79,000 compounds went through this panel and 15% of them were active in at least one assay; those are over-represented in the sample as a whole. A number with no mark means an inactive call. Active and inactive are the calls of the source. Rule as the data show it: active = growth inhibition above about 70%; inactive = the rest.

Experiments:
[1] = NCI Yeast Anticancer Drug Screen. Data for the rad50 strain (AID 155);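 also: 0% = growth of vehicle-only cultures of the same strain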; conditions: S. cerevisiae rad50 strain growth inhibition; at 50.0 µM; stronger effect = higher value
Procedure, shortened: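 Yeast carrying a defined DNA repair defect were exposed to test compounds, and growth was compared with vehicle-treated controls to give percent inhibition.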

[2] = NCI Yeast Anticancer Drug Screen. Data for the mec2-1 strain (AID 157); conditions: S. cerevisiae mec2-1 strain, at 50.0 µM, stronger effect = higher value
Procedure, shortened: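 mec2-1 yeast strain, carrying an alteration in DNA damage repair or cell cycle control, was exposed to compounds; growth inhibition was measured relative to vehicle-treated controls.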

[3] = NCI Yeast Anticancer Drug Screen. Data for the sgs1 mgt1 strain (AID 161);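 also: 0% = growth of cultures given vehicle only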; conditions: S. cerevisiae sgs1 mgt1 strain, at 50.0 µM, stronger effect = higher value
Procedure, shortened: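 Percent growth inhibition was derived by comparing compound-exposed mutant yeast with vehicle-exposed cultures. The strain carries alterations in DNA damage repair.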

[4] = NCI Yeast Anticancer Drug Screen. Data for the cln2 rad14 strain (AID 165);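 also: 0% = growth equal to vehicle treated cultures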; conditions: S. cerevisiae cln2 rad14 strain, at 50.0 µM, stronger effect = higher value
Procedure, shortened: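 Yeast carrying cln2 and rad14 alterations (cell cycle control and DNA damage repair) were exposed to compounds. Growth inhibition was measured against vehicle-treated controls.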

[5] = NCI Yeast Anticancer Drug Screen. Data for the bub3 strain (AID 167); conditions: S. cerevisiae bub3 mutant strain, at 50.0 µM, stronger effect = higher value
Procedure, shortened: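 Compounds were applied to a genetically altered yeast strain carrying a cell-cycle control defect. Growth inhibition was scored against vehicle-treated controls.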

[6] = NCI Yeast Anticancer Drug Screen. Data for the mlh1 rad18 strain (AID 175); conditions: S. cerevisiae mlh1 rad18 strain growth inhibition; at 50.0 µM; stronger effect = higher value
Procedure, shortened: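 Growth inhibition of the yeast strain was measured after compound exposure and expressed relative to vehicle-treated controls. The strain carries defined defects in DNA damage repair.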

SMILES | growth inhibition [1] | growth inhibition [2] | growth inhibition [3] | growth inhibition [4] | growth inhibition [5] | growth inhibition [6]
CC1(C(=O)O)CCCN1 (stereo unspecified) | 9.35% | -7.6% | -20.6% | 15.4% | -0.95% | -9%
CCCC1(c2ccccc2)OCC(CO)O1 (stereo unspecified) | 15% | 9.35% | -17.4% | 6.4% | 4.1% | 4.25%
CCN(CC)CCCNc1ccnc2c(N)cccc12 | 3.1% | 1.4% | 5.65% | 9.75% | 5.45% | 6.75%
Nc1nnnn1C(=O)NCCCl | -6.55% | 0.6% | -6.45% | -24.8% | -20.4% | -5.25%
CC(C)(Oc1ccc(Cl)cc1)C(=O)NC1CC(C)(C)N(O)C(C)(C)C1 | -0.4% | 4.95% | -13.2% | -48.5% | -43.2% | -18.4%
CNC(=O)N(C)C(=O)c1ccncc1C(=O)N(C(=O)NC1CCCCC1)C1CCCCC1 | 32.6% | 2.2% | 7.15% | 20.8% | -3.95% | 1.65%
C[N+](C)(C)C=Nc1cccc2c1CCCC2 | 2.6% | -37.8% | -26.4% | -7.05% | 6.05% | 1.55%
CCCCOC(=O)CC(C(=O)OCCCC)N1CCNCC1 (stereo unspecified) | -0.05% | -9.95% | -4.15% | -50.6% | -1.2% | -3.1%
COc1ccc(Cc2ccc(CO)cc2)cc1 | 4.6% | -18.9% | -31.9% | -20% | -7.7% | -14.2%
N=S(=O)(c1ccccc1)c1ccccc1[N+](=O)[O-] (stereo unspecified) | 41.4% | 17.9% | 56% | 49.5% | 19.5% | 57.2%
CCN(CC)Cc1cc(-n2cnc3c(=S)nc[nH]c32)ccc1O | -3.15% | -12.4% | -8.8% | 3.45% | -5.65% | -3.2%
CC1C=CC(C)N(c2nnnn2C)N1c1nnnn1C (stereo unspecified) | -11.6% | 9.75% | 14.9% | -6.3% | -2.6% | -3.9%
Cn1c(=O)c2[nH]c(CCNC(=O)c3ccccc3)nc2n(C)c1=O | 2.05% | -9.75% | -30.2% | -38.5% | -40.8% | -9.95%
Cc1cc(-n2cnc3c(N(CCO)CCO)ncnc32)ccc1[N+](=O)[O-] | 10.1% | -8.5% | -3.95% | -1.9% | 0.5% | -5.8%
COC(=O)c1nnn(-c2cc(Cl)ccc2Cl)c1C(=O)c1ccc(OC)cc1 | -13.1% | 3.8% | -12.7% | 53.7% | 37.4% | -3.25%
CC1NC(=O)CC(c2ccccc2)N(N=O)C1c1ccccc1 (stereo unspecified) | -53.5% | -3.3% | -4.1% | -7% | -9.05% | 8.65%
CC(C)(C)OC(=O)NCC(O)CNC(=O)OC(C)(C)C | -1.25% | -6.6% | -45.8% | -26% | -22.9% | -24.6%
CC(=O)OC[C@@]12CC[C@H]3C(C)(C)CCC[C@]3(C)[C@H]1C[C@@H](C1=CC(=O)O[C@H]1O)O2 | 86.6% (active) | 91.8% (active) | 91.5% (active) | 91.5% (active) | 89.4% (active) | 90% (active)

SMILES | growth inhibition [1] | growth inhibition [2] | growth inhibition [3] | growth inhibition [4] | growth inhibition [5] | growth inhibition [6]
Nc1ccc(Cc2ccc(N)c(Br)c2)cc1Br | -0.75% | 13.9% | 25.1% | -19.3% | -14.8% | 32.4%
CC1=CC(C/C(C)=C/COc2ccc3ccc(=O)oc3c2)OC1=O (stereo unspecified) | 8.15% | -38.9% | 11.7% | 11.3% | -0.8% | 7.75%
COc1ccc(C)cc1NS(=O)(=O)c1ccccc1 | -7.45% | -33.4% | -8.2% | -12.5% | -9.65% | 10.4%
N=C1CCCS1 | -7.05% | -2.35% | -7.1% | -6.3% | -49.5% | -4.7%
CCOC(=O)Cc1cc(=O)oc2cc(O)ccc12 | -22.9% | 2.3% | 4.1% | 22.7% | -1.8% | -1.1%
CC1CCC(C(C)C)C(OS(=O)(=O)c2ccccc2)C1 (stereo unspecified) | 0.1% | -26.7% | -10.4% | 17.3% | 11.6% | 1.8%
O=C1C2Nc3ccccc3N=C2OC1c1cccc([N+](=O)[O-])c1 (stereo unspecified) | 16.3% | 15.6% | 22.9% | 16.9% | 20.6% | 24.2%
COC1OCC(NC(=O)CNC(=O)CCCCCCCCCCCCC(C)C)C(O)C1O (stereo unspecified) | 16.2% | 5.55% | 8.75% | 32.5% | -8.1% | 18.6%
Cc1ccccc1N=Nc1c(O)n(-c2ccccc2)c(=S)n(-c2ccccc2)c1=O | 43.5% | 0.9% | 28.6% | -18.9% | 2.2% | 14.4%
COc1nc(NC2OCC(O)C(O)C2O)c(NC2OCC(O)C(O)C2O)c(=O)n1C (stereo unspecified) | -7.5% | -1.7% | -11.6% | 22.5% | -31.1% | -12.2%
c1ccc2c3nnc(c2c1)SCCSCCCSCCS3 | -24.4% | -31.4% | -2.2% | -5.25% | 8.65% | -30.4%
O=[N+]([O-])c1cc2c3ccccc3ccc2c2ccccc12 | -5.6% | 6.95% | 12.2% | -78.8% | 19.6% | 21.6%
O=C(O)CC1OCC=C2C[N+]3([O-])CCC45c6ccccc6NC4C1C2CC53 (stereo unspecified) | -1.5% | 19.7% | -16.1% | -31.9% | -35.4% | 10.6%
Oc1cc(O)c2c(c1)O[C@@H](c1ccc(O)c(O)c1)[C@H](O)C2 | 5.75% | -37.4% | 0.2% | 6.15% | -12.7% | 7.55%
CC(=O)N1CCCCC1C/C(C)=N/O (stereo unspecified) | 3.55% | 11.6% | -5.95% | -5.6% | 1.35% | 3.3%
CCOC(=O)c1cnc(SC)nc1N | 9.25% | -8.1% | -7.9% | -2.1% | 8.95% | -3.5%
CC(C)(C)C1=CC(=N/S(=O)(=O)c2ccccc2)/C(N=[N+]=[N-])=C(Cl)C/1=N\S(=O)(=O)c1ccccc1 | 54.8% | 27.4% | 48.2% | 14% | 23.6% | 39%
CCN(CC)c1ccc2cc(-c3nc4ccccc4n3C)c(=O)oc2c1 | 14.8% | -6% | 2.2% | 6.55% | 1.35% | 14.1%
